PubChem BioAssay AID1345085 (National Center for Advancing Translational Sciences (NCATS), 2018)
Inconclusive results are not listed. The source made the active and inactive calls. The call rests on the fitted dose curve; in most records, active means well fitted cell-killing curve with a large enough effect; inconclusive means small, poorly fitted or top-dose-only effect, or effect the other way; inactive means no such curve, though single readings can be large or run the other way.
Further: nearly all actives have a fitted effect of over 55% in size.
Potency means the concentration at half of the fitted maximal effect.

What follows are compounds tested on Es-2 (assay: Confirmatory qHTS for gynecologic anti-cancer compounds from libraries of approved drugs and bioactive compounds). Conditions: gynecologic cancer cell panel viability, ATPlite luminescence, 48 h; series mostly up to 57.6 µM.
How it was run: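 ATPlite luminescence read-out of cell viability; IC50 from 11-point 1:3 titrations, 57.5 uM to 0.977 nM, 48 h compound exposure at 37 C, 5% CO2. Cells seeded at 1,000/well 16 h before dosing.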
With `Cc1nc(N)nc(N)c1-c1ccc(Cl)c(Cl)c1` the Potency was 1.37 µM (active). In the case of `Cc1ccc(C(=O)Nc2ccc(CN3CCN(C)CC3)c(C(F)(F)F)c2)cc1C#Cc1cnc2[nH]ncc2c1`, the Potency was 0.306 µM (active). With `CCN1CCN(Cc2ccc(-c3cc4c(NC(C)c5ccccc5)ncnc4[nH]3)cc2)CC1` (stereo unspecified) the Potency was 27.3 µM (active). With `Cc1ccccc1C(OCCN(C)C)c1ccccc1` (stereo unspecified) the Potency was “inactive”. In the case of `S=c1nc[nH]c2nc[nH]c12`, the Potency was 3.85 µM (active). In the case of `CN(C[C@@H]1COCCO1)S(=O)(=O)Nc1ccc2ccc3ncc(-c4cnn(C)c4)cc3c(=O)c2c1`, the Potency was “inactive”. With `O=C(/C=C/c1cccc(S(=O)(=O)Nc2ccccc2)c1)NO` the Potency was 2.98 µM (active). For `CS(=O)(=O)c1ccc(C(=O)Nc2ccc(Cl)c(-c3ccccn3)c2)c(Cl)c1`, the Potency was “inactive”. `CN(C)CC/C=C1\c2ccccc2COc2ccccc21` was tested, and the Potency was “inactive”. With `CN(C)CCC(CSc1ccccc1)Nc1ccc(S(=O)(=O)NC(=O)c2ccc(N3CCN(Cc4ccccc4-c4ccc(Cl)cc4)CC3)cc2)cc1[N+](=O)[O-]` (stereo unspecified) the Potency was 4.85 µM (active). For `Cc1cnc(Nc2ccc(CN3CCOCC3)cc2)nc1Nc1cccc(S(=O)(=O)NC(C)(C)C)c1`, the Potency was 4.32 µM (active). For `COc1cc2c(Oc3ccc(-c4cnc(Nc5ccc(F)cc5)n(C)c4=O)cc3F)ccnc2cc1OCCCN1CCOCC1`, the Potency was “inactive”. In the case of `Nc1ccn([C@@H]2O[C@H](CO)[C@@H](O)C2(F)F)c(=O)n1`, the Potency was 0.0306 µM (active). With `Cc1nc(N)sc1-c1ccnc(Nc2ccc(N3CCOCC3)cc2)n1` the Potency was 9.68 µM (active). `CCc1c2c(nc3ccc(OC(=O)N4CCC(N5CCCCC5)CC4)cc13)-c1cc3c(c(=O)n1C2)COC(=O)[C@]3(O)CC` was tested, and the Potency was 12.2 µM (active). `Nc1nccc(Oc2ccc(NC(=O)c3c[nH]cc(-c4ccc(F)cc4)c3=O)cc2F)c1Cl` was tested, and the Potency was 34.3 µM (active). `CNCc1ccc(-c2[nH]c3cc(F)cc4c3c2CCNC4=O)cc1` was tested, and the Potency was “inactive”. In the case of `CS(=O)(=O)c1ccc(-c2cnc(N)c(C(=O)Nc3ccccc3)n2)cc1`, the Potency was “inactive”. In the case of `O=c1[nH]c(=O)n([C@H]2C[C@H](O)[C@@H](CO)O2)cc1Br`, the Potency was “inactive”. For `OCCNC1CCCc2c1[nH]c1ccc(-c3ccccc3)cc21` (stereo unspecified), the Potency was 19.3 µM (active). In the case of `COc1cc2c(NC3CCN(C(C)C)CC3)nc(C3CCCCC3)nc2cc1OCCCN1CCCC1`, the Potency was 12.2 µM (active). `CC[C@@]1(O)C(=O)OCc2c1cc1n(c2=O)Cc2cc3cc(O)ccc3nc2-1` was tested, and the Potency was 0.0544 µM (active). `CCN[C@H]1C[C@H](C)S(=O)(=O)c2sc(S(N)(=O)=O)cc21` was tested, and the Potency was “inactive”. `C1CCC(C(CC2CCCCN2)C2CCCCC2)CC1` (stereo unspecified) was tested, and the Potency was 24.3 µM (active). `Cn1cc(-c2ccc3ncc(Cc4ccc5ncccc5c4)n3n2)cn1` was tested, and the Potency was “inactive”. In the case of `CN(C)/N=N/c1nc[nH]c1C(N)=O`, the Potency was “inactive”. `COc1ccc2cc3[n+](cc2c1OC)CCc1cc2c(cc1-3)OCO2` was tested, and the Potency was “inactive”. In the case of `NCCOc1cc(C(=O)Nc2cc(OCCN)c3ccccc3n2)nc(C(=O)Nc2cc(OCCN)c3ccccc3n2)c1`, the Potency was “inactive”. For `CCCCN(CCCC)C(=O)CN1C[C@H](c2ccc3c(c2)OCO3)[C@@H](C(=O)O)[C@@H]1c1ccc(OC)cc1`, the Potency was “inactive”. In the case of `CC(C)C[C@H](NC(=O)[C@@H](NC(=O)c1cccc(-c2ccccc2)n1)[C@@H](C)O)B(O)O`, the Potency was 0.0685 µM (active). `CCS(=O)(=O)N1CCN(c2ccc(Nc3ncc(C(N)=O)c(NC4CC4)n3)cc2)CC1` was tested, and the Potency was “inactive”. With `CN(NC(=O)CC(=O)NN(C)C(=S)c1ccccc1)C(=S)c1ccccc1` the Potency was 0.611 µM (active). With `Cc1nc(Nc2n[nH]c3c2CN(C(=O)NC(CN(C)C)c2ccccc2)C3(C)C)c2sccc2n1` (stereo unspecified) the Potency was 4.32 µM (active). `CN(C)C/C=C/C(=O)Nc1cc2c(Nc3ccc(F)c(Cl)c3)ncnc2cc1OC1CCOC1` (stereo unspecified) was tested, and the Potency was 15.3 µM (active). In the case of `Cc1cc(SCc2sc(-c3ccc(C(F)(F)F)cc3)nc2C)ccc1OCC(=O)O`, the Potency was “inactive”. `O=C(CCCCCCC(=O)Nc1ccccc1)NO` was tested, and the Potency was 3.06 µM (active).
